Active and inactive are the calls of the source.

A short description of experiment [1]: small molecules captured by biotinylated probe aFSTL3 – biochemical, small-molecule microarray, fluorescence 635/667, stem cell growth factor project, primary screen (AID 1064).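 Also: measures binding of the biotinylated anti-FSTL3 antibody to printed compounds.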 The settings on record: higher = more signal.
The nature of experiment [2]: binders from COS7 lysate, DM2A8 probe, primary screen, torsin A project, cell lysate, small-molecule microarray, fluorescence 635/667 (AID 1065). The settings on record: higher = more signal, COS7 lysate expressing mutant human TOR1A.
Experiment [3] is described as follows: small molecules captured by biotinylated probe aFGF2 – biochemical, small-molecule microarray, fluorescence 635/667, stem cell growth factor project, primary screen (AID 1067).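 Also: measures binding of biotinylated aFGF2 protein to printed compounds on slides; z-score merges feature fluorescence and signal-to-noise across triplicate slides.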 The following applies: higher = more signal.
A short description of experiment [4]: small molecules captured by biotinylated probe aFGF10 – biochemical, small-molecule microarray, fluorescence 635/667, stem cell growth factor project, primary screen (AID 1071).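 Also: score merges 667 nm spot intensity and signal to noise from triplicate slides.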 The following applies: higher = more signal.
Experiment [5] deals with Neurogenic locus notch homolog protein 2 (Homo sapiens) (UniProt Q04721). In words: small molecules binding Notch2 protein – biochemical, small-molecule microarray, 635 nm fluorescence, stem cell growth factors, primary screen (AID 1073). The following applies: higher = more signal.
For experiment [6], the target named is Pro-neuregulin-1, membrane-bound isoform (Homo sapiens) (UniProt Q02297). In words: small molecules binding neuregulin-1 protein – biochemical, small-molecule microarray, fluorescence 635/667, psychiatric disease protein project, primary screen (AID 1075).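 Also: score combines 667 nm spot fluorescence with signal to noise.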 The settings on record: NRG1 binding, 635 nm fluorescence, higher = more signal.
Experiment [7] concerns Neuregulin-1 EGF-like domain. The experiment in a line: small molecules binding NRG1 EGF domain – biochemical, small-molecule microarray, 635 nm fluorescence, primary screen (AID 1081).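 Also: binding of the protein to compounds printed on small-molecule microarray slides.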 The following applies: higher = more signal.
A short description of experiment [8]: FRG1 expression reporter modulators in myotubes – cell-based, C2C12 myotubes, firefly/Renilla luciferase, luminescence, FRG1 inhibition for FSHD, primary screen (AID 1084). The settings on record: FRG1 promoter luciferase, higher = more signal, called active from +8 up or from −8 down.
Experiment [9] in a line: small molecules captured by biotinylated probe aFST – biochemical, small-molecule microarray, fluorescence 635/667, stem cell growth factor project, primary screen (AID 1086).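 Also: score merges 667 nm fluorescence with signal-to-noise of each printed compound spot.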 The following applies: higher = more signal.
A short description of experiment [10]: binders of probe aHhip on microarray, primary screen, stem cell growth factor project, biochemical, small-molecule microarray, fluorescence 635/667 (AID 1087).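 Also: score merges spot fluorescence at 667nm with spot signal to noise ratio.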 The following applies: higher = more signal.
Experiment [11] has as its system PRMT1 (protein arginine N-methyltransferase 1). In words: small molecules binding arginine methyltransferase PRMT1 – biochemical, small-molecule microarray, 635 nm fluorescence, primary screen (AID 1088).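 Also: binding of Prmt1 protein to compounds spotted on small-molecule microarray slides.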 The settings on record: higher = more signal.
The nature of experiment [12]: growth effects on S. cerevisiae YJM789 – YJM789 clinical isolate, OD600, 24 h, basal, primary screen (AID 1089).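 Also: growth of clinical yeast isolate S. cerevisiae YJM 789 seeded 1000 cells per well; test concentration not given here.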 The settings on record: higher = more signal, called active from +8 up or from −8 down.
A short description of experiment [13]: S. pombe growth modifiers, basal conditions – strain 972, OD600, 24 h, no modulator, primary screen (AID 1090).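 Also: basal condition with compound alone and no growth modifier present; test concentration not given here.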 The settings on record: S. pombe 972 growth, higher = more signal, called active from +8 up or from −8 down.
A short description of experiment [14]: budding yeast growth modifiers under rapamycin – strain BY4716, OD600, 96 h, primary screen (AID 1091). Also: test concentration not given here. The following applies: S. cerevisiae BY4716 + rapamycin, higher = more signal, called active from +8 up or from −8 down.
Experiment [15] has as its target Torsin-1A-interacting protein 2 (Homo sapiens) (UniProt Q8NFQ8). The experiment in a line: small molecules binding lysate-expressed LULL1 – cell lysate, human LULL1 lysate, 635/667 nm fluorescence, primary screen (AID 1092).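 Also: probe is lysate of COS7 cells overexpressing human LULL1; score merges per-feature 667 nm fluorescence with signal-to-noise.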 The settings on record: small-molecule microarray, hLULL1 lysate binding, 635 nm fluorescence; higher = more signal.
Experiment [16] can be described thus: optical density change of DRC41 E. coli – strain DRC41, OD650, 24 h, E. coli filamentation project, primary screen (AID 1093).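 Also: MC1000 strain lacking acrAB efflux and sulA so SOS filamentation is blocked; test concentration not given here.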 The following applies: E. coli DRC41 growth, higher = more signal, called active from +8 up or from −8 down.
Experiment [17] is described as follows: probe aLefty2 binding to arrayed compounds – biochemical, biotinylated probe, 635/667 nm fluorescence, primary screen (AID 1094).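 Also: score merges spot fluorescence near 667 nm with spot signal-to-noise ratio.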 The settings on record: small-molecule microarray, higher = more signal.
The subject of experiment [18] is Noggin (protein binding on small-molecule microarray). In words: small molecules binding Noggin protein – biochemical, 635/667 nm fluorescence, primary screen (AID 1095).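 Also: score merges 667 nm feature fluorescence with signal to noise over triplicate slides.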 The settings on record: 635 nm fluorescence, higher = more signal.
Experiment [19] concerns the target Neurogenic locus notch homolog protein 3 (Homo sapiens) (UniProt Q9UM47). The experiment in a line: small molecules binding NOTCH3 protein – biochemical, 635/667 nm fluorescence, primary screen (AID 1096). The following applies: small-molecule microarray, 635 nm fluorescence, higher = more signal.
Experiment [20] in a line: probe aEGFR binding to arrayed compounds – biochemical, biotinylated probe, 635/667 nm fluorescence, primary screen (AID 1097).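 Also: probe is a biotinylated anti-EGFR antibody binding compounds printed on slides; score combines fluorescence near 667 nm and signal to noise of each spot.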 The settings on record: small-molecule microarray, higher = more signal.

Chain of Neurogenic locus notch homolog protein 3 (Homo sapiens) (Q9UM47 whole entry, looked up): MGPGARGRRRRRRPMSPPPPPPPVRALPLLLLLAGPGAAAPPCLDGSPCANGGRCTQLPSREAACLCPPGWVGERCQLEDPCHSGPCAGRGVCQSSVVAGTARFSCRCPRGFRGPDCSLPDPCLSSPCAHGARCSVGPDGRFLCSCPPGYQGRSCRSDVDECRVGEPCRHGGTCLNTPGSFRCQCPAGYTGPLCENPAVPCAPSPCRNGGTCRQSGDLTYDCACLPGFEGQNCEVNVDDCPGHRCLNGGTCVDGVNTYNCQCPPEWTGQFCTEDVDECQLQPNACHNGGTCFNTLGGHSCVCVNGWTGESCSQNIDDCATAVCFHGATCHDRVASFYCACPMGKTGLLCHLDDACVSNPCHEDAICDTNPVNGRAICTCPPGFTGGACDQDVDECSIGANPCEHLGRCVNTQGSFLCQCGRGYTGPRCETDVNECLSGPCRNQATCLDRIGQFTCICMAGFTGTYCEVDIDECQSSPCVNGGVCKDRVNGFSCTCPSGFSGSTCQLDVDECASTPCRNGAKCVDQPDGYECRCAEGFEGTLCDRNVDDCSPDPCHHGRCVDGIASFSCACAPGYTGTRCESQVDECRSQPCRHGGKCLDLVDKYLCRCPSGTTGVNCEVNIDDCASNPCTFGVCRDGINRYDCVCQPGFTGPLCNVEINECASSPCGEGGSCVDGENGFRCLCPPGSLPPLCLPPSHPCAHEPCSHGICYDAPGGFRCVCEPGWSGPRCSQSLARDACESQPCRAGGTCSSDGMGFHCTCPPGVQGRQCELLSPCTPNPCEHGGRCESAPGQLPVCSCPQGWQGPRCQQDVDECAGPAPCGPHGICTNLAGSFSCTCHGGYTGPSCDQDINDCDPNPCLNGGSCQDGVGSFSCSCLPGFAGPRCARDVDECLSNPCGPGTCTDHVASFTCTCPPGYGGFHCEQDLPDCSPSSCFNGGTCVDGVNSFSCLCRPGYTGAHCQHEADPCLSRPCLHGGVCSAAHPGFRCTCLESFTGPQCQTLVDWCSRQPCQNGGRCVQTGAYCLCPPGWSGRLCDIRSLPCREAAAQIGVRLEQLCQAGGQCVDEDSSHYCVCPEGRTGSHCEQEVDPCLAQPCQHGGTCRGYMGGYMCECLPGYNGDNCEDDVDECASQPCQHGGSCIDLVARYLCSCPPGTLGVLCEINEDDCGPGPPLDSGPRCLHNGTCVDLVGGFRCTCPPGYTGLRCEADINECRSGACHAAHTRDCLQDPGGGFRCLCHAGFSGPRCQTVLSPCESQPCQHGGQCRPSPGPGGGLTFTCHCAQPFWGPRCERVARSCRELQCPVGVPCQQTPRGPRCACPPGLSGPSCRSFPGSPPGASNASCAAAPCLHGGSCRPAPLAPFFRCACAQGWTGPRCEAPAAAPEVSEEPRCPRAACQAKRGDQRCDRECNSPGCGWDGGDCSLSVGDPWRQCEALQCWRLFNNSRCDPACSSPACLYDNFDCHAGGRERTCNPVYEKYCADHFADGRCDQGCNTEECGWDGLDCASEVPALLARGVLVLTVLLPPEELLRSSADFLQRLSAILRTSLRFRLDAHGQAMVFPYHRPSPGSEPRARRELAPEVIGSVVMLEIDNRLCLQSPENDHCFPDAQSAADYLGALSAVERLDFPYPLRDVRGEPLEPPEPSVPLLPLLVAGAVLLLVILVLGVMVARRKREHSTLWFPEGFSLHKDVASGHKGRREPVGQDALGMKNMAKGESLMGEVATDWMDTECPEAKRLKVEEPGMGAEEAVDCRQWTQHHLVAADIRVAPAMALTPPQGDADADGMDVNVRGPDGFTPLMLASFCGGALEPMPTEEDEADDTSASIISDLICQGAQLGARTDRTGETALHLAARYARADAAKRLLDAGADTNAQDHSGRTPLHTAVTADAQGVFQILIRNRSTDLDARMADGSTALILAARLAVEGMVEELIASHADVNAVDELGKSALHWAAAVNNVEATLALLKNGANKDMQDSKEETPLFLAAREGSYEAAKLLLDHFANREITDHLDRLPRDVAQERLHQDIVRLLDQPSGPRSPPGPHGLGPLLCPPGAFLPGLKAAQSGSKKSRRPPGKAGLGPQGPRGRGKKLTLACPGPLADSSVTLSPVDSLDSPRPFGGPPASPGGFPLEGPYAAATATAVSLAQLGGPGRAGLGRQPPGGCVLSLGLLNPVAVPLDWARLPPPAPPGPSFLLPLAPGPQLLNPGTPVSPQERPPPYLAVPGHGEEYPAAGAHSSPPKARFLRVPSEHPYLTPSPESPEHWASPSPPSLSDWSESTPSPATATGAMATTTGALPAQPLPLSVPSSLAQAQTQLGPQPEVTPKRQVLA
Chain of Neurogenic locus notch homolog protein 2 (Homo sapiens) (Q04721 whole entry, looked up, canonical isoform): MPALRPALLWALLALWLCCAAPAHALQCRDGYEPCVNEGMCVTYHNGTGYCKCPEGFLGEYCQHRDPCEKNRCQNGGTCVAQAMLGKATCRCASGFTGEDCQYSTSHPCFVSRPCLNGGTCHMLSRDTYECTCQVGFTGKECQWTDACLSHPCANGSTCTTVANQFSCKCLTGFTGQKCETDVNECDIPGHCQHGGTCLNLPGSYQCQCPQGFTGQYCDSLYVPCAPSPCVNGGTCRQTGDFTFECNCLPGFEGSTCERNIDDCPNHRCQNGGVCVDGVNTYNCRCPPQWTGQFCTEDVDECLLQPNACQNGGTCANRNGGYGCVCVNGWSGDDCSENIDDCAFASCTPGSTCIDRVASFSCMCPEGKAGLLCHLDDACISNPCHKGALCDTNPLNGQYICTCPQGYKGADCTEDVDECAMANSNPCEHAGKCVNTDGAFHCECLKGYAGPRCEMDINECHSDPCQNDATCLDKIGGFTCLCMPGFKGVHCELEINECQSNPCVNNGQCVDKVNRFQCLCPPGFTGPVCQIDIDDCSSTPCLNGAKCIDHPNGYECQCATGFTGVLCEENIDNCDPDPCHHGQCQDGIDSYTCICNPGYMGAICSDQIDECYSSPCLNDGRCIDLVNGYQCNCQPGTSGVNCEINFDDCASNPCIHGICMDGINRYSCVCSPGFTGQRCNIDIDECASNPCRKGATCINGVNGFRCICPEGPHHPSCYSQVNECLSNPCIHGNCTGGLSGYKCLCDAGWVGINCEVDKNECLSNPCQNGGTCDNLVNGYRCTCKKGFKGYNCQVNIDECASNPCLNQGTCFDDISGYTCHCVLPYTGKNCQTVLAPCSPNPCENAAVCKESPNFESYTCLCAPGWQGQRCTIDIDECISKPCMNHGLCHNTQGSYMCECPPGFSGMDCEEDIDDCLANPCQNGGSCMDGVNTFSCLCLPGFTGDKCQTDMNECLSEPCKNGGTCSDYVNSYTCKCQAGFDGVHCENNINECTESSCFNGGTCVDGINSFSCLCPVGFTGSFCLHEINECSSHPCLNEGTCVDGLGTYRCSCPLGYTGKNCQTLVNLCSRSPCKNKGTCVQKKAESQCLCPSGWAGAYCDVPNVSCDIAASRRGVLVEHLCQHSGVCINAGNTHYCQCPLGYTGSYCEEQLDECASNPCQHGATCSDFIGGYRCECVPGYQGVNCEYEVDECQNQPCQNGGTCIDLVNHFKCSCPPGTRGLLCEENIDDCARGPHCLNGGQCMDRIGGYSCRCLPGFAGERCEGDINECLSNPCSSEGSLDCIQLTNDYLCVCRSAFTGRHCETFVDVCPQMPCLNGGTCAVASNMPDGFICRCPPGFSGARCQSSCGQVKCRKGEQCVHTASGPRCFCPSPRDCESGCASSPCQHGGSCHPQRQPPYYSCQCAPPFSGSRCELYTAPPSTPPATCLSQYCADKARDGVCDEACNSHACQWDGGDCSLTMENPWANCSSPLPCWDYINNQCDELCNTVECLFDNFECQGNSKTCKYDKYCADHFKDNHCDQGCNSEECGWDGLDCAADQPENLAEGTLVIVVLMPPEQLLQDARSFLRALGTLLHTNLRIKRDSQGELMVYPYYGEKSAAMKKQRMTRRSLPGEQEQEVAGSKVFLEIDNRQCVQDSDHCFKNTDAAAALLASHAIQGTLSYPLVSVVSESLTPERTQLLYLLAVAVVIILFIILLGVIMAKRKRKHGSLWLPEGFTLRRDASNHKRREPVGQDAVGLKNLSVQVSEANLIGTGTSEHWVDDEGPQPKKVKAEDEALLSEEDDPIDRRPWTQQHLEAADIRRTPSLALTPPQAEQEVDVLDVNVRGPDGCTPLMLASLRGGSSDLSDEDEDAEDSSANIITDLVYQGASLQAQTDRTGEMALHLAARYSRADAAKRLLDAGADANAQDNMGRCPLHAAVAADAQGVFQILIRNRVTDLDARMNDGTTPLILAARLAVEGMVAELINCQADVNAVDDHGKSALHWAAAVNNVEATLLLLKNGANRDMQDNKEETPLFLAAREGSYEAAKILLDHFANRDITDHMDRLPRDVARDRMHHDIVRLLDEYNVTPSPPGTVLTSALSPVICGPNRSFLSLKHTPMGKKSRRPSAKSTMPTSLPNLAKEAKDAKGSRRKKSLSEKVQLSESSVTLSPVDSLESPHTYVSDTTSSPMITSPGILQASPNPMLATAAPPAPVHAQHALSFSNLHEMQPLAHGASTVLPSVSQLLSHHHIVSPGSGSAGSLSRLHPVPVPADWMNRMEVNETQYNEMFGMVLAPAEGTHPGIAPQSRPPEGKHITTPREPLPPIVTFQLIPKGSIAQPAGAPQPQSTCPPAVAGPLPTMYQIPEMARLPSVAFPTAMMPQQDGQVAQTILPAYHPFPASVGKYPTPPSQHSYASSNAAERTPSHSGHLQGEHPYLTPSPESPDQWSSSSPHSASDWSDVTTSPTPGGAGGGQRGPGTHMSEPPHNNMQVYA

With `[N-]=[N+]=Nc1ccccc1C[C@]1(C(=O)O)N=C(c2ccc(OCCCO)cc2)O[C@H]1c1ccccc1`, the composite z-score in [1] is 0.0867; in experiment [2], 0.444; in experiment [3] it was -0.0785; in experiment [4] it was 0.743; in [5] it was 0.448; in experiment [6] it was 1.94. Also, the composite z-score is 1.21 in experiment [7]; 0.834 in experiment [9]; -0.199 in [10]; 1.34 in experiment [11]; 3.11 in [15]; 0.0116 in experiment [17]. Also, the composite z-score was -0.0597 in [18], 0.703 in experiment [19] and -0.0828 in experiment [20]. The z-score in experiment [8] was -1.4 (inactive); in [12], 3.9 (inactive); in experiment [13], 0.888 (inactive); in [14] it was 0.712 (inactive); in experiment [16], 0.464 (inactive).
On to `COCCOC(=O)N1C(=O)[C@@]2(c3ccccc31)[C@H](c1ccc(OCCO)cc1)N1[C@H](c3ccccc3)[C@H](c3ccccc3)OC(=O)[C@H]1[C@@H]2C(=O)N1CCCCCCC1`, for which the composite z-score in experiment [1] was 4.01; in [2] it was 2.82; in experiment [3], 1.05; in [4], 1.52; in [5], 1.86; in experiment [6], 3.07. Further, the composite z-score in experiment [7] came to 1.54; in [9], 3.82; in experiment [10], 2.75; in experiment [11], 1.54; in experiment [15], 5.18; in [17] it was 1.83. Further, the composite z-score in experiment [18] amounted to 2.45; in [19], 1; in experiment [20], 1.43. In addition, the z-score is -3.1 (inactive) in [8]; 0.178 (inactive) in [12]; 0.182 (inactive) in experiment [13]; 2.92 (inactive) in [14]; -0.504 (inactive) in experiment [16].
In the case of `CCOC(=O)C1=C[C@@H](C(C)(C)C)N(S(=O)(=O)c2ccc(C)cc2)[C@H]1c1cccc(Cl)c1`, the composite z-score in [1] was -0.308; in experiment [2] it was 0.314; in experiment [3], 0.0526; in [4], 0.666; in [5] it was 1.54; in experiment [6], 0.831. For the same molecule, the composite z-score was 0.979 in experiment [7]; 0.799 in [9]; -0.14 in experiment [10]; 1.4 in experiment [11]; 2.81 in experiment [15]; 0.195 in experiment [17]. In addition, the composite z-score in experiment [18] came out at 1.04; in experiment [19] it was 1.08; in [20] it was 0.301. Also, the z-score was -2.24 (inactive) in [8]; 1.74 (inactive) in experiment [12]; 2.35 (inactive) in [13]; 3.04 (inactive) in experiment [14]; -0.695 (inactive) in experiment [16].
`CC(C)CCC[C@@H](C)[C@H]1CC[C@@]2(C)C3=C(CC[C@]12C)[C@@]1(C)CC[C@H](OC(=O)c2ccccc2)C(C)(C)C1CC3` (stereo not given in full): the composite z-score in [1] is -0.438; in experiment [2], 0.299; in experiment [3] it was -0.0916; in experiment [4], 0.157; in experiment [5], 0.474; in [6] it was 0.0304. For the same molecule, the composite z-score in experiment [7] is -0.0239; in [9] it was 0.526; in [10] it was 0.93; in experiment [11] it was -0.0528; in experiment [15], -0.11; in [17], -0.193. The figures for the composite z-score in experiment [18], in [19] and in experiment [20] were 0.559, 0.316 and -0.0828, respectively. The z-score in experiment [8] was -0.374 (inactive); in experiment [12], -1.9 (inactive); in [13] it was -0.547 (inactive); in experiment [14] it was -0.568 (inactive); in [16] it was 1.59 (inactive).
As for `Cc1ccc(F)cc1S(=O)(=O)N[C@@H]1CCN(Cc2cccc3[nH]ccc23)C1`, the composite z-score in [1] is 1.05; in experiment [2], 0.871; in [3] it was -0.0894; in [4], 0.513; in experiment [5], 0.37; in experiment [6], 1.38. Also, the composite z-score in experiment [7] was 0.379; in [9], -0.0112; in experiment [10], -0.0994; in experiment [11], 0.317; in [15] it was -0.466; in experiment [17], -0.0728. The composite z-score in [18] came out at 0.586; in experiment [19] it was 0.56; in experiment [20], 0.137. Further, the z-score is -0.762 (inactive) in experiment [8]; 0.84 (inactive) in experiment [12]; -1.02 (inactive) in experiment [13]; -0.639 (inactive) in experiment [14]; -0.833 (inactive) in [16].

The record behind these values is PubChem BioAssay.
